In the OligoGym collection:

Target: EFCAB6
Test: pooled miR-30 sensor sort-seq; sequence = guide strand
Conditions: shRNA
Further: reference of the scale not given here.

| Sequence | sensor-assay potency score (higher = more potent) |
| --- | --- |
| TTTCATAACAGTCTTAATGTTT | -0.893 |
| TATATCGAAATTCTTCTCTTGT | 0.825 |
| TTAGACAAGTCTGACCATCTGT | 0.537 |
| TTGACTGGCATCTCGTTCCAGA | -0.455 |
| TAGTTTGTAACAGAAATCCTTA | -0.465 |
| TTCACTTAACAGCTGATCCTTT | 0.362 |
| TTGAATATACTCTACACGGTGA | 0.203 |

Target: EFCAB7
Test: as above
Conditions: shRNA

| Sequence | sensor-assay potency score (higher = more potent) |
| --- | --- |
| TTGATCTTTAGAAATAATGTTT | -0.858 |
| TAATTTACAAAACTTGATGTAG | -0.142 |
| TTGTTTTCAATAACTGACGTTA | -0.29 |
| TTTACTGTCAACCTCTAGTTTT | -1.12 |
| TTCATCTCTATATACAAGTTGG | -0.725 |
| TACAATAATATATCCATTCTTG | -0.277 |
| TTCTCGATCATTAGCTTCCATT | -1.27 |
| TTTGTATCAAAATTCTCTCTGC | 0.129 |
| TATATTTTCATAGCCATCCATT | -0.796 |
| TTCGGTAAAACACACAAGCTGT | -0.242 |
| TTCTCTATTTCGTAGTTCGGTA | -1.01 |
| TAGTCTTGAGACATTGCTCGTT | 0.405 |

Target: EFNB2
Test: as above
Conditions: shRNA

| Sequence | sensor-assay potency score (higher = more potent) |
| --- | --- |
| TTGTTGTCGAACTTCTTCCATT | -1.15 |
| TAATAGTGCATCTGTCTGCTTG | 0.293 |
| TAGAGGATCATAATTTCTGTGA | -0.365 |
| TTAGACTTTATAAAAAACCAAC | -1.36 |
| TTAGCATAGAACCAAAACGTAG | -1.59 |
| TTGTCGAACTTCTTCCATTTGT | -0.423 |
| TTGCACACCTTAACTAGCCCGA | -0.379 |
| TTTATCAACCATATAAACTTTA | -0.264 |
| TATAGTACCAGTCCTTGTCCAG | -0.415 |
| TATCTGTGGGTATAGTACCAGT | -1.11 |
| TTTTCCTTCTTAATAGTGCATC | -0.818 |
| TTGATCCAGCAGAACTTGCATC | -0.768 |
| TTGCTCTATGTACACAATCTGG | -1.18 |
| ATAGGCTCTAAAACTATCGATT | -0.56 |
| TATAATATTCATACTGGCCAAC | -1.28 |
| TTCTGCACAGTCTTCCAGCTTC | -0.41 |
| TAGTGCATCTGTCTGCTTGGTC | 0.00867 |
| TTGGAAATCGCAGTTCTGCATA | -1.17 |
| TTTATACAAAACATCTTGCTTA | 0.624 |
| TATAATGTAATAATCTTTGTTC | 0.426 |
| TTTTCTTCCTGCACATCGCTAT | 0.000564 |
